Laboratory results from PubChem BioAssay AID590 (National Center for Advancing Translational Sciences (NCATS), 2007).
In all, about 59,000 compounds went through this assay and about 6,500 (11%) were called active. Inconclusive results (about 15%) are left out. Cut-off read from the data, not from the text of the source: active = max dye-equivalent concentration above about 10 nM; inconclusive = mostly about 1.1 nM to 9.6 nM; inactive = weaker than that. Only a selection was taken, and actives are over-represented in it overall.

Assay: qHTS Assay for Spectroscopic Profiling in A350 Spectral Region
Conditions: Compound autofluorescence, 340/450 nm, Alexa 350 dye-equivalents; stronger effect = higher value
From the text: NIH Molecular Libraries Screening Centers Network [MLSCN]
NIH Chemical Genomics Center [NCGC]
Occasionally, the artifactual effect may originate from the compounds own spectral or other biophysical properties which generally tend to track its assay concentration. Pre-screening/profiling the library with respect to the compounds spectral properties should help one exclude false positives early on. While the most informative fluorescent profiling data set is obtained by performing a full excitation and emission scan of each well by using a monochromator-based plate reader, such an approach is practical only on a very limited scale as scanning each well requires long time. An alternative approach, applied here, is to perform plate reader scans using selected excitation and emission wavelength pairs to generate a multidimensional relational database that correlates compound concentration and the respective relative fluorescence intensity at a given wavelength set. A standard curve of Alexa 350 (A 350) present on each plate as six-point concentration series, was used to compute a normalized fluorescence response, termed dye-equivalent concentration, for each compound at each concentration.
NCGC Assay Protocol Summary:
100 mM Tris buffer, pH 8.0
The wells in columns 1 through 4 of a Kalypsys polypropylene 1536-well compound plate were filled with standard solutions of fluorophore corresponding to the spectral region of interest. Solutions of A 350 were placed in the following wells: I1, J1: 3 mM, I2, J2: 300 uM, I3, J3: 30 uM, I4, J4: zero (DMSO), K1, L1: 3 uM, K2, L2: […], K3, L3: 300 nM, K4, L4: zero (DMSO).
Six uL of buffer were dispensed to 1536-well Greiner black plates. Compounds and dye standards (23 nL) were transferred via Kalypsys PinTool. The plates were incubated for 15 min at room temperature, and then read on ViewLux (Perkin-Elmer) High-throughput CCD imager using 340 nm and 450 nm excitation and emission filter set.
Keywords: NIH Roadmap, MLSCN, MLI, MLSMR, qHTS, NCGC, A350, A-350, Fluorescent Profiling.

Max dye-equivalent concentration, inactive:
CC1(C)Cc2ccccc2-c2nc(CN3CCOCC3)[nH]c(=O)c21
COc1cccc(CN2C(=O)CCC2(C)C(=O)NC2CCCCCC2)c1 (stereo not given)
Cc1cccc(-n2nc3c(c2NC(=O)c2ccc(Br)o2)CSC3)c1C
CCn1c(COc2cccc(OC)c2)nnc1SCC(=O)N1CCOCC1
COC(=O)Cc1cc(=O)n(-c2nc3ccccc3s2)[nH]1
CCCS(=O)(=O)N1CCC(C(=O)NCCc2ccc(OC)c(OC)c2)CC1
COc1ccc(Cn2cccc(NC(=O)Nc3ccc(C#N)cc3)c2=O)cc1
CCN(CC(=O)NCc1cccs1)c1nnnn1-c1ccccc1
CC(Sc1nncs1)C(=O)NCc1ccc2c(c1)OCO2 (stereo not given)
Cc1cc(=O)cc(C)[nH]1
O=C(OCc1cc2ccccc2[nH]c1=O)c1cccnc1
O=C(Nc1cc(N2CCOCC2)ncn1)NC1(C(F)(F)F)Oc2ccc(Cl)cc2O1 (stereo not given)
Cc1cc(C)n(C(=O)c2ccc(S(=O)(=O)N3CCCC3)cc2)n1
CSCCC1NC2(C(=O)Nc3ccc(Cl)cc32)[C@@H]2C(=O)N(C3CCCC3)C(=O)[C@H]12 (stereo not given in full)
O=C1c2ccccc2C(=O)N1CCc1nn[nH]n1
CC(=NCC1CCCO1)c1c(O)[nH]c(=O)[nH]c1=O (stereo not given)
CC(C)NC(=O)N1CC[C@@]2(CCCN(C(=O)c3cccn3C)C2)C1
COc1ccccc1N1CCN(Cc2nnnn2CCc2ccccc2)CC1
Cc1cc(=O)n2c3c(cccc13)CCC2
COc1cccc2cc(C(C)N(CCCN3CCOCC3)C(=O)Nc3ccc(Cl)cc3)oc12 (stereo not given)
CC(C)C(=O)Nc1cccc(C(=O)Nc2ccc3c(c2)OCO3)c1
Cc1cccc(N(CC(O)CN(C)C)S(=O)(=O)c2ccccc2)c1 (stereo not given)
Cc1cnc(CNc2nc(-c3cccnc3)nc3ccccc23)cn1
CS(=O)(=O)N1CCC2(CC1)CN(Cc1ccccc1)C2
CC(=O)Nc1ccc(NC(=O)CN2CCCC(C)C2)c(Cl)c1 (stereo not given)
O=c1[nH]c(-c2cccs2)nc2ccccc12
COc1cccc(-c2nc(S(=O)(=O)c3ccccc3)c(N3CCOCC3)o2)c1
COc1cc([C@H]2c3cc4c(cc3[C@@H](O[C@@H]3O[C@H]5CO[C@@H](C)O[C@]5(O)C[C@H]3O)[C@@H]3COC(=O)[C@H]23)OCO4)cc(OC)c1O
Cc1oc2nc(SCC(=O)NCc3cccnc3)nc(N)c2c1C
CCn1c(Cc2ccccc2)nnc1SCc1nc2ccccc2c(=O)[nH]1
CC(C)c1ccc(NC(=O)NC2CCCCC2)cc1
O=C(CC1CCCCC1)Nc1c2c(nn1-c1ccc(F)cc1)CS(=O)(=O)C2
COc1cccc(N2C(=O)CC(N3CCN(S(=O)(=O)c4ccccc4)CC3)C2=O)c1 (stereo not given)
CN(C)CCNC(CC(=O)Nc1ccc(Cl)c(Cl)c1)C(=O)O (stereo not given)
Cc1nc2nc(SCC(=O)NCc3ccco3)nn2c(C)c1Cc1ccccc1
COCCNc1ncnc2ccc(-c3ccccc3CN(C)C)cc12
COc1ccccc1NC(=O)C1=C(C)Nc2nnnn2C1c1cccc(Br)c1 (stereo not given)
CN(C)CCCn1c2ccccc2c2cnccc21
Cc1nn(-c2ccccc2)c(C)c1C(=O)OCC(=O)NC(=O)NC1CCCCC1
Cn1c(COc2ccc(Cl)cc2)nc2ccccc2c1=O
O=C(Nc1ccc(F)cc1)c1cccnc1N1CCOCC1
Cc1cccc(OCc2nnc(SCn3nnc4ccccc4c3=O)o2)c1
Cc1ccc(S(=O)(=O)N2CCCC2CO)cc1 (stereo not given)
CCOc1cccc(NC(=O)CC#N)c1
O=C1NC(=O)[C@@](Cc2ccccc2)(c2cccnc2)N1
CCOC(=O)c1c(-n2cnnn2)sc(C)c1C
CCC(C)n1[nH]c(=O)cc1N (stereo not given)
Cc1ccc(C(CC(=O)O)Nc2nc(N3CCCCC3)nc(N3CCCCC3)n2)cc1 (stereo not given)
CCCC(CCC(=O)OC)(C(=O)OCC)c1csc(N)n1 (stereo not given)
NC(=NC(=O)c1ccccc1)C1=C(O)CCC1=O
COc1ccccc1N1CCN(C(=O)CSc2nnc(-c3ccoc3C)o2)CC1
CCOc1cccc(-n2nnnc2-c2ccc(OC)cc2)c1
CC(=O)c1c(N2CCOCC2)nc(=S)n(-c2cc(C)ccc2C)c1C
COc1cccc(Nc2ncc3ncc(=O)n(C4CC4)c3n2)c1
O=C(NCCSc1ccccc1)c1ccco1
O=C(CSc1nc2ncccc2[nH]1)Nc1ccc2c(c1)OCCO2
FC(F)(F)c1ccccc1-c1nc(-n2ccnc2)c2ccccc2n1
Cn1cccc1C(=O)Nc1nccs1
Cc1cc(Cl)c(S(=O)(=O)Nc2ccc3c(c2)OCCO3)cc1OCC(N)=O
O=C(NCCCCO)C(F)(F)C(F)(F)C(F)(F)C(=O)NCCCCO
O=C(COc1ccc(S(=O)(=O)NCCc2ccccc2)cc1)N1CCCC1
CC1CN(C2CCN(C(=O)COc3ccccc3)CC2)CC(C)O1 (stereo not given)
COCc1nc2ccccc2n1Cc1ccccc1Br
COCCOC(=O)C1=C(C)Nc2nc(C)nn2C1c1ccccc1 (stereo not given)
O=C(CS(=O)(=O)Cc1ccccc1)NCC1CCCO1 (stereo not given)
COc1ccccc1-n1nnnc1S(=O)(=O)Cc1ccc(Cl)cc1
COc1ccc(C(=O)CSc2nnc(COc3ccccc3)n2Cc2ccco2)cc1
CC(=O)/C(C)=N\O
COc1ccc(Cc2nnnn2CC(=O)O)cc1
COc1ccc(-c2cc(C(F)(F)F)nc(SCCC(=O)NCc3ccco3)n2)cc1
O=C(CCCn1c(=O)oc2ccccc21)Nc1cccnc1
CCCn1c(=O)c2[nH]c(C3CCCC3)nc2n(CCC)c1=O
COc1ccc2[nH]cc(CCNc3ncnc4ccc(-c5ccc(C(=O)N(C)C)cc5)cc34)c2c1
Cc1cc(=O)[nH]c(SCc2cc(Cl)ccc2OC(F)F)n1
CCN1C(=O)/C(=C\N2CCN(c3cccc(Cl)c3)CC2)SC1=S
O=C(COc1ncnc2ccccc12)NC(=O)NCc1ccccc1
CCOC(=O)c1c(C)[nH]c(C(=O)COc2ccc3c(c2)OCO3)c1C
Cn1c(=O)c2c(nc(OCc3cccnc3)n2Cc2ccccc2)n(C)c1=O
Cc1ccc(S(=O)(=O)N2CCC(C(=O)N[C@@H](C)C(=O)NCc3ccccc3)CC2)cc1
c1ccc(-c2[nH]ncc2-c2nc3ccccc3[nH]2)cc1

Max dye-equivalent concentration, active:
CCCCn1c(SCC(=O)NCC2CCCO2)nc2ccc(N3CCOCC3)cc2c1=O (stereo not given) 71 nM
N#Cc1c(N)n(CCOC(=O)c2ccc(Cl)cc2)c2nc3ccccc3nc12 610 nM
Cn1c(/C(C#N)=C2/CCCCCN2)nc2ccccc21 23 nM
CCOc1ccc(-c2nnc3ccc(SC)nn23)cc1 12 nM
Cc1ccc2cc3cc(C(=O)N4CCCCCC4)oc3nc2c1 11 nM
CN(C)c1ccnc2sc3c(=O)n(Cc4ccccc4)cnc3c12 32 nM
COc1ccc(-c2c3c(=O)n(C)c(=O)n(C)c3cn2NC(C)=O)cc1 2600 nM
Cc1nc2cnc(N3CCN(C)CC3)nc2n(C[C@H]2CCCO2)c1=O 59 nM
COc1ccc(C2=CC(c3cccc(OC)c3)n3nnnc3N2)cc1 (stereo not given) 15 nM
COc1ccc2[nH]c3c(=O)n(Cc4ccco4)cnc3c2c1 55 nM
O=C(CC1N=C2c3ccccc3N=C(SCc3ccccc3Cl)N2C1=O)NCc1ccco1 (stereo not given) 17 nM
CCc1nc(Nc2ccc3nccnc3c2)c2oc3ccccc3c2n1 82 nM
COc1ccc(-c2ccnc(SCC(=O)N3CCOCC3)n2)cc1 100 nM
CCN1CCCC1CNc1ncnc2c1[nH]c1ccc(F)cc12 (stereo not given) 14 nM
COc1ccccc1NC(=O)C1=C(C)NC2=C(C(=O)CCC2)C1c1ccc(C)o1 (stereo not given) 16 nM
Cn1c2ccccc2c2c(C(=O)N3CCN(c4ccc(F)cc4)CC3)cn(C3CCCC3)c(=O)c21 13 nM
COCCNc1nc(-n2nc(C)cc2C)nc2sc3c(c12)CCCC3 1300 nM
Cc1nc2cnc(N3CCNCC3)nc2n(Cc2ccc(F)cc2)c1=O 110 nM
Cc1ccc(S(=O)(=O)c2c(N)n(C)c3nc4ccccc4nc23)cc1 3600 nM
NS(=O)(=O)c1cc2c(cc1Cl)NC(C(Cl)Cl)NS2(=O)=O (stereo not given) 7200 nM
COc1ccc2nc(N3CCCC(O)C3)c(C#N)cc2c1 (stereo not given) 130 nM
Cc1nc2ccccc2cc1O 2500 nM
CCC1(C)Cc2c(sc3nc4n(c(=O)c23)CCCS4)CO1 (stereo not given) 56 nM
COCCn1nnnc1C(c1cc2ccc(OC)cc2[nH]c1=O)N1CCc2ccccc2C1 (stereo not given) 18 nM
CCOC(=O)N1CCN(C(=O)c2cc3c(ccc4ccccc43)oc2=O)CC1 1700 nM
